Our source for the Inhibition values is ChEMBL document CHEMBL1157539, “Thousands of chemical starting points for antimalarial lead identification” (Nature, 2010).

As a reminder, the Inhibition is the change of the read-out against control, counted positive when it falls.

Common to all, as to format: functional
The test system of test [1] is Plasmodium falciparum. Put plainly: GSK_TCMDC: Inhibition of Plasmodium falciparum 3D7 in whole red blood cells, using parasite LDH activity as an index of growth. Test compounds present at 2uM.
Test [2] has as its system Plasmodium falciparum. Description: GSK_TCMDC: Inhibition of Plasmodium falciparum Dd2 in whole red blood cells, using parasite LDH activity as an index of growth. Test compounds present at 2uM.
The subject of a further test is HepG2. Put plainly: GSK_TCMDC: Percent inhibition of human HepG2 cell line. Test compounds present at 10uM.

For `Cc1cc(N[C@@H](Cc2ccccc2)C(=O)NC2CCCC2)nc(NCCOc2ccccc2)n1.O=C(O)C(F)(F)F`, the Inhibition in the test on Plasmodium falciparum [1] is on record as 98%; in the test with Plasmodium falciparum [2], 48%; with HepG2, 40%.

`CCCC[C@H](NC(=O)O[C@H](COc1ccc(OCc2ccccc2)cc1)C(C)(C)C)C(=O)C(=O)Nc1cc[nH]n1`: the Inhibition in the test on Plasmodium falciparum [1] amounted to 88%; in the test on Plasmodium falciparum [2], 71%; with HepG2, 21%.

Regarding `N=C(N)NN=Cc1ccccc1OCc1ccccc1Cl`, the Inhibition with Plasmodium falciparum [1] is 100%; in the test on Plasmodium falciparum [2], 30%; in the test on HepG2, 14%.

As to `Clc1ccc2c(NN=Cc3ccco3)ccnc2c1`, the Inhibition in the test on Plasmodium falciparum [1] is listed as 100%; in the test on Plasmodium falciparum [2] it was 96%; with HepG2, 3%.

As to `CN1CCN(c2ccnc3ccc(NC(=O)Nc4cccc(C#N)c4)cc23)CC1`, the Inhibition turned out to be 99% in the test with Plasmodium falciparum [1], 96% with Plasmodium falciparum [2] and 11% in the test on HepG2.

With `CC(=O)Nc1ncc(C(=O)Nc2ccc(-c3cccc(-c4nc5cc(F)ccc5[nH]4)c3)cc2)s1`, the Inhibition with Plasmodium falciparum [1] was found to be 100%; in the test with Plasmodium falciparum [2], 85%; with HepG2 it was 47%.

On to `CC(C)(C)c1ccc(CNC(=O)c2ccc(CNC3CCC(N)CC3)s2)cc1` (configuration not stated), for which the Inhibition was 100% in the test with Plasmodium falciparum [1], 10% in the test with Plasmodium falciparum [2] and 41% with HepG2.

As for `O=C(O)C(F)(F)F.c1ccc(CNCCn2c(-c3ccc4c(c3)CCO4)nc3c(N4CCCC4)cccc32)cc1`, the Inhibition with Plasmodium falciparum [1] was 82%; in the test on Plasmodium falciparum [2], 85%; with HepG2, 9%.

With `Cc1ccc2[nH]c(C)cc(=NN=Cc3ccccc3Cl)c2c1`, the Inhibition with Plasmodium falciparum [1] is 100%; in the test on Plasmodium falciparum [2], 62%; in the test on HepG2, 6%.

Regarding `Cc1cc(NC(=O)NCCN2CCC(NC(=O)c3ccc(C(F)(F)F)cc3)CC2)c2ccccc2n1.O=C(O)C(F)(F)F`, the Inhibition with Plasmodium falciparum [1] was 98%; in the test on Plasmodium falciparum [2], 75%; with HepG2, 3%.

With `CCCCN(Cc1cnccc1-c1ccc(Br)cc1)c1ccc(C(O)(C(F)(F)F)C(F)(F)F)cc1.O=C(O)C(F)(F)F`, the Inhibition in the test on Plasmodium falciparum [1] is 87%; with Plasmodium falciparum [2] it was 45%; with HepG2, 10%.

Take `Cc1cccc(CN2CCCN(Cc3cccc(C(=O)Nc4ccc(C(C)(C)C)cc4)c3)CC2)c1.O=C(O)C(F)(F)F`: the Inhibition came out at 89% in the test on Plasmodium falciparum [1], 40% with Plasmodium falciparum [2] and 98% in the test with HepG2.

Take `Cl.O=C(Nc1cccc(-c2nn3ncccc3c2-c2ccnc(Nc3cccnc3)n2)c1)c1c(F)cccc1F`: the Inhibition was 96% in the test with Plasmodium falciparum [1], 70% in the test with Plasmodium falciparum [2] and 5% in the test on HepG2.

Turning to `OC(CN1CCN(Cc2ccccc2)CC1)Cn1c(-c2ccccc2)c(-c2ccccc2)c2ccccc21` (configuration not stated), the figures for the Inhibition in the test on Plasmodium falciparum [1], in the test with Plasmodium falciparum [2] and with HepG2 were 98%, 97% and 0%, respectively.

`CCOC(=O)N1CCN(CCCNc2c3ccc(Cl)cc3nc3ccc(OC)cc23)CC1`: the Inhibition with Plasmodium falciparum [1] is 100%; in the test with Plasmodium falciparum [2], 100%; in the test on HepG2 it was 52%.

On to `Cc1cc(=NN=Cc2ccccc2)c2cc(F)ccc2[nH]1`, for which the Inhibition in the test with Plasmodium falciparum [1] worked out at 100%; in the test with Plasmodium falciparum [2] it was 94%; with HepG2, 11%.

For `COc1ccc2ncc(F)c(CCN3CC[C@@H](CNCc4cc5c(cn4)OCS5)C3)c2n1.Cl`, the values for the Inhibition in the test on Plasmodium falciparum [1], in the test on Plasmodium falciparum [2] and with HepG2 were 98%, 29% and 3%, respectively.

As to `Cl.O=S(=O)(Nc1cc2c(cc1O)CCN(C1CCC1)CC2)c1ccc(Oc2ccc(F)cc2)cc1`, the Inhibition turned out to be 99% with Plasmodium falciparum [1], 52% with Plasmodium falciparum [2] and 20% with HepG2.

Consider `CCOc1ccccc1CNc1nccc(NCc2ccccc2OC)n1`, for which the Inhibition in the test on Plasmodium falciparum [1] stood at 87%; in the test on Plasmodium falciparum [2], 66%; with HepG2, 50%.

With `CCCCN1CC[C@@H](CCC(O)c2cc(OCCC)nc3ccc(OC)cc23)[C@@H](CC)C1.O=C(O)C(=O)O` (some centres not stated), the Inhibition in the test with Plasmodium falciparum [1] is given as 100%; in the test on Plasmodium falciparum [2], 99%; with HepG2, 23%.

For `CC(C)CNCc1ccc(-c2ccccc2CN(C(=O)NCCc2ccccc2)C2CCN(Cc3ccccc3)CC2)cc1.O=C(O)C(F)(F)F`, the Inhibition in the test on Plasmodium falciparum [1] was 98%; with Plasmodium falciparum [2], 94%; with HepG2 it was 89%.

For `NCCCCNc1cc(-c2ccnc(Nc3cccc(Cl)c3)n2)ccn1`, the Inhibition came out at 94% in the test with Plasmodium falciparum [1], 91% in the test on Plasmodium falciparum [2] and 46% in the test on HepG2.

Turning to `CCn1ncc2c(N3CCCC3=O)cc(C(=O)N[C@@H](Cc3ccccc3)[C@H](O)CNC(C)(C)c3cccc(OC)c3)cc21`, the Inhibition in the test on Plasmodium falciparum [1] is listed as 98%; with Plasmodium falciparum [2] it was 97%; in the test with HepG2, 6%.

Regarding `Br.CC(C)(Cc1ccc(Cl)cc1)NCCCCCCNCCc1ccc(O)c(O)c1`, the Inhibition with Plasmodium falciparum [1] turned out to be 90%; in the test with Plasmodium falciparum [2], 0%; with HepG2, 45%.

Take `O=C(COc1ccccc1Cc1ccccc1)Nc1cc(Cl)ccc1-n1cncn1`: the results for the Inhibition in the test on Plasmodium falciparum [1], in the test on Plasmodium falciparum [2] and with HepG2 were 92%, 93% and 5%, respectively.

With `NS(=O)(=O)c1cccc(Br)c1`, the Inhibition is listed as 98% in the test on Plasmodium falciparum [1], 0% with Plasmodium falciparum [2] and 0% with HepG2.

As for `COC(=O)CCCCCOc1cc(Cc2cnc(N)nc2N)cc(OC)c1OC`, the Inhibition in the test with Plasmodium falciparum [1] was found to be 90%; in the test with Plasmodium falciparum [2], 0%; with HepG2, 0%.

In the case of `CCc1ccc(C(=O)NC(=O)c2ccccc2O)cc1`, the Inhibition with Plasmodium falciparum [1] was 95%; in the test on Plasmodium falciparum [2] it was 84%; in the test with HepG2, 0%.

`O=C(/C=C/c1ccc(Cl)c(Cl)c1)N1CCC(CN2CCC(c3c[nH]c4cnccc34)CC2)CC1`: the figures for the Inhibition in the test with Plasmodium falciparum [1], in the test with Plasmodium falciparum [2] and in the test with HepG2 were 100%, 100% and 39%, respectively.
